# Assay outcomes as filed in PubChem.
# PP1 inh = PP1-alpha phosphatase inhibitors, primary screen, counter-screen for PP5 inhibitor project, biochemical, fluorescence, OMFP substrate, single point; purified PP1alpha; inhibition, % at 6.7 µM; hit rate 0.9% among 320,000;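 active means inhibition above the mean inhibition of all tested compounds plus 3 SD, computed separately for each screening campaign, cut at about 15% in these data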
# NadD block = inhibitors of S. aureus NadD, primary screen, biochemical, colorimetric, uHTS; AID 602399, 2012; purified NadD enzyme, colorimetric absorbance read-out; Nicotinate-nucleotide adenylyltransferase NadD (Staphylococcus aureus N315); inhibition, % at 20 µM; hit rate 0.78% among 360,000; in the data active means inhibition above about 26%
# GRK2 aptamer HTS = compounds blocking aptamer binding on GRK2 – biochemical, human GRK2, bead flow cytometry, HTS, primary screen | Beta-adrenergic receptor kinase 1 (Homo sapiens), P25098 | FAM-aptamer displacement from GRK2 | inhibition of aptamer binding, % at 10 µM | hit rate 0.59% among 330,000;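 active means inhibition of aptamer binding above 40%, roughly 3 SD of noise, on plates passing a quality check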;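 further: median bead fluorescence of bound FAM aptamer so fluorescent compounds give negative values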
# Target sequence (P25098 whole entry, looked up): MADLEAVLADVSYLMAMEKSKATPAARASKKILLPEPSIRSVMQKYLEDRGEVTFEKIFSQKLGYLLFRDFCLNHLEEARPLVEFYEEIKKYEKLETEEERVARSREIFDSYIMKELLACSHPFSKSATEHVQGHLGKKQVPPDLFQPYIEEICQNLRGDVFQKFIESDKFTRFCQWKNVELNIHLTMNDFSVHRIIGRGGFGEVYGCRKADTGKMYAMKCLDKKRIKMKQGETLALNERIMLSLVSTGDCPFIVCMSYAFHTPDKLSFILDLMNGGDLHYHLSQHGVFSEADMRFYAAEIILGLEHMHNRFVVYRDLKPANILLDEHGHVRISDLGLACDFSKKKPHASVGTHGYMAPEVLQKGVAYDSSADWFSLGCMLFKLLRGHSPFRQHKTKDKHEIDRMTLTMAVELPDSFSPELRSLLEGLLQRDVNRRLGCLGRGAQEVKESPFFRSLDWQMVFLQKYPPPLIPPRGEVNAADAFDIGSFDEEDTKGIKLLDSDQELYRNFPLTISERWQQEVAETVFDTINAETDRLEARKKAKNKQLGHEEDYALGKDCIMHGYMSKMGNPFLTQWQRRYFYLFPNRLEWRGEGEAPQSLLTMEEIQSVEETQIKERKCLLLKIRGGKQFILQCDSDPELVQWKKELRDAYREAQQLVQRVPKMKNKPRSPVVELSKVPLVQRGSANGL
# Exocytosis inh = LAMP-1 surface exposure blockers, TALL-104 cells – cell-based, flow cytometry, MLPCN library, primary screen; inhibition, % at 10 µM; AID 651702, 2012; TALL-104 LAMP-1 surface exposure; cells stimulated with thapsigargin and PMA; hit rate 0.66% among 360,000;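 active means inhibition above about 55%, limit read from the data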
# Beta2AR agonist = beta2AR agonists driving receptor internalization, primary screen, cell-based, FAP fluorogen, flow cytometry | response, % (concentration not given with the values) | hit rate 0.43% among 340,000 | Beta-2 adrenergic receptor (Homo sapiens), P07550 | Am2.2-beta2AR cells;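 active means response above a set limit, near 3 SD of response in nonfluorescent compounds, cut at about 42% in these data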
# Granule exo CP1 = inhibitors of lytic granule exocytosis, confirmation, TALL-104 cells, flow cytometry, Cherry Pick01 | LAMP-1 externalization; stimulated with PMA plus thapsigargin | hit rate 11% among 1,500 | shares compounds with Exocytosis inh | inhibition, % at 10 µM; in the data active means inhibition above about 60%;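 further: 0% = stimulated vehicle wells and 100% = unstimulated wells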
# An asterisk follows results filed as active; . = no result shown; ! = a repeat was not active. Compounds with a hit are over-represented: about 2.9% of the library has one in this group of screens.
SMILES,PP1 inh,NadD block,GRK2 aptamer HTS,Exocytosis inh,Beta2AR agonist,Granule exo CP1
CCn1nc(C(=O)Nc2ccc(S(=O)(=O)Nc3nccs3)cc2)c2ccccc2c1=O,-3,7,2,-2,6,.
COc1cccc2cc(C(=O)C3=C(O)C(=O)N(CCN4CCOCC4)C3c3ccc(Cl)cc3)oc12 (centres undefined),8,12,2,0,20,.
O=C(O)C[C@H]1c2ccccc2S(=O)(=O)N1C1CCCC1,3,0,0,-7,5,.
O=C(Nc1ccccc1C(F)(F)F)c1cc(-c2ccco2)on1,-1,1,1,-2,12,.
c1ccc(CC2=NCCN2)cc1,-2,1,32,-10,3,.
Cn1c2ccccc2c2nnc(NN)nc21,-1,3,1,3,-18,.
COc1ccc(CN(C)CC2CCCN(CCc3ccccc3C)C2)cc1O (centres undefined),1,-4,0,53,11,.
COc1cccc(-c2cc(CC3(O)CCN(CCCc4ccccc4)CC3)on2)c1,1,-3,0,63*,-2,-11
CCCC1=Nc2cc(C(=O)N3CCC(C(=O)OCC)CC3)ccc2Sc2ccccc21,7,-4,8,31,4,.
O=C(CCNS(=O)(=O)c1ccc(Cl)cc1)NCc1cccs1,-1,1,0,2,3,.
CCCCNc1c(-c2ccc(OC)c(SC3CCCCC3)c2)nc2ccc(C)cn12,.,8,37,86*!,76*,77*
Cc1c(NC(=O)COc2cccc(Br)c2)c(=O)n(-c2ccccc2)n1C,-1,-2,0,70*,0,-4
Cc1cccc(S(=O)(=O)Nc2ccc(S(=O)(=O)Nc3nccs3)cc2)c1,.,-4,6,61*,-16,-16
CN(C(=O)c1cc(COc2ccc(F)cc2Cl)on1)C1CCCc2ccccc21 (centres undefined),1,-5,1,57*,0,2
CCCN(CC(=O)Nc1ccccc1OC)C(C)C(=O)NC(C)CCc1ccccc1 (centres undefined),1,-1,0,70*,-1,-5
COc1cc(/C=C2/C(=O)N(c3ccccc3)N=C2C)ccc1OS(=O)(=O)c1ccccc1,1,.,0,.,.,.
CCOC(=O)c1c(C)oc2c1c(C(c1cccnc1)N1CCOCC1)c(O)c1ccccc12 (centres undefined),0,-9,0,98*,14,83*
CCCCCCCCN1C(=O)[C@H](CC(=O)NCCCOCCCC)C[C@@]2(C(=O)OCC)CCCC=C12,.,8,.,76*,.,52
CC(C)(C)CC(C)(C)N=C1Nc2cc(Cl)c(Cl)cc2NC12C[C@H]1CCC(=O)N3CC[C@@H](C2)[C@@H]13 (some centres undefined),.,15,.,76*,28,-12
Fc1cccc(Cc2c(-c3ccco3)nc3ccc(Br)cn23)c1,.,25,.,59*,.,-1
Cc1ccc(SC[C@H](c2ccccc2)N2CCN(CCc3ccccc3)CCC2=O)cc1,6,-1,0,59*,3,-11
COc1cc(NC(=O)c2cc(OC)c(OC)c(OC)c2)c2ncccc2c1,.,-9,.,94*,4,25
Cc1cc(NS(=O)(=O)c2ccc(Nc3nc(-c4ccc(C)c(C)c4)cs3)cc2)no1,4,17,1,1,13,.
O=C(O)C1=C[C@H](c2ccccc2)C[C@H](OCCCCO)O1,1,1,.,58*,-3,-13
COc1ccccc1N(CC(=O)NCc1ccccc1C)S(=O)(=O)c1ccc(C)cc1,4,-10,2,63*,-1,-13
SMILES,PP1 inh,NadD block,GRK2 aptamer HTS,Exocytosis inh,Beta2AR agonist,Granule exo CP1
C/C(Cn1nnc2ccccc21)=N/OC(=O)c1c(F)cccc1F,-4,-3,0,1,-3,.
Cc1ccc(S(=O)(=O)N(C)C)cc1NC(=O)C(C)OC(=O)c1ccc2c(=O)n3c(nc2c1)CCC3 (centres undefined),.,4,.,-4,9,.
Cc1ccc(C)c(N(CC(=O)NC2CCCC2)C(=O)CCC(=O)Nc2nccs2)c1,-1,0,0,78*,1,-12
N#C/C(=C1/C(=O)Nc2ccc(Br)cc21)c1ccccn1,-3,2,0,-3,-188,.
c1ccc(-c2nc(NC3CCCC3)c3ccccc3n2)cc1,3,-6,0,57*,-1,-5
O=C(c1ccco1)N1CCN(c2nc3ccccc3n3nnnc23)CC1,0,-2,2,56*,6,-4
O=C(CN1C(=O)C2CC=CCC2C1=O)Nc1ccc(S(=O)(=O)Nc2nccs2)cc1 (centres undefined),-4,-4,1,-1,-4,.
CCOC(=O)c1c(-c2ccccc2)oc2ccc(OCC(O)CN(C)C)cc12 (centres undefined),2,-11,0,84*,8,-3
Cc1ccc(C(=O)c2c(C)oc3c2C(=O)C(=O)c2ccccc2-3)cc1,-1,5,4,103*,47*,42
CC(C(=O)NCCc1ccc(Cl)cc1)n1c(=O)c2cccn2c2cccnc21 (centres undefined),-2,-3,0,8,-11,.
NC(=O)CC(NC(=O)Cc1cccc2ccccc12)c1ccc(N2CCC(Cc3ccccc3)CC2)c([N+](=O)[O-])c1 (centres undefined),13,19,1,60*,1,-10
COc1ccc(OC)c(-c2csc(NC(=O)Cc3ccccc3OC)n2)c1,3,-13,0,68*,5,-5
Cc1ccccc1C1C(C#N)=C2NC(=O)c3c(sc4c3CCCCC4)N2C2=C1C(=O)CC(C)(C)C2 (centres undefined),2,.,2,.,.,.
CCCn1c(NC(=O)CN2C(=O)NC3(CCCCC3)C2=O)nc2ccccc21,0,3,3,4,-8,.
COc1ccc(N2C(=O)CC(Sc3n[nH]c(-c4ccccc4)n3)C2=O)cc1 (centres undefined),-5,-3,0,88*,2,85*
Cc1ccc(CNCCCn2cnc3c(OCc4ccccc4)ncnc32)o1,.,-7,.,4,-7,.
COCCNC(=S)N(CCc1c(C)[nH]c2ccc(Cl)cc12)Cc1cccs1,2,-9,0,104*,7,5
Cc1nc2sc3c(NCc4ccco4)ncnc3c2c2c1COC(C)(C)C2,1,4,0,-7,-16,.
CCCCN(Cc1ccccc1)C1CCN(Cc2ccccc2)CC1,8,-3,0,68*,6,-12
CCOC(=O)C1(CCOc2ccccc2)CCN(Cc2ccc(OC)c(COC)c2)CC1,3,-12,0,74*,6,-9
CCCCn1cnc2c(oc3nc4c(cc32)CCCC4)c1=O,-3,-1,2,-1,-1,.
COc1ccc(C2=NN(C(C#N)c3ccc(OC)cc3)C(c3ccccc3)C2)cc1 (centres undefined),-1,-7,0,-1,-3,.
